Test results published in article PMC7862700, “An all-to-all approach to the identification of sequence-specific readers for epigenetic DNA modifications on cytosine”.

Assays:
Assay in all cases: DAPPL (digital affinity profiling via proximity ligation, sequencing); 10 mM Tris-HCl pH 7.5, 50 mM NaCl, 1 mM DTT, 4% glycerol, room temperature, 30 min; GST-TFs on glutathione beads, 16-mer random dsDNA library, 0.1% formaldehyde crosslink after washing; high values mean tight binding
[1] = molecular target: T1, FEV (Homo sapiens, UniProt Q99581 1-238); conditions: protein: recombinant; tags: N-terminal GST; dsDNA, one strand shown
T1 sequence: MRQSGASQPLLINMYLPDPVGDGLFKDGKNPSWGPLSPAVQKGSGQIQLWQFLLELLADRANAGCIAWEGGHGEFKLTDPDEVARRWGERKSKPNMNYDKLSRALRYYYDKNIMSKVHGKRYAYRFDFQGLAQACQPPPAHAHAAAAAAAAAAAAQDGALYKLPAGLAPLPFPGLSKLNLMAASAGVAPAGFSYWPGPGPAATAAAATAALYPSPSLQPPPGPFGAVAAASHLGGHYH
Summary of the method: (§1)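 In yeast, human transcription factors were expressed with a GST fusion, then pulled down on glutathione beads and given DNA barcodes. Pooled with a tag-only sample, they were exposed to 200 nmole of a 16-mer random double-stranded DNA library (Tris/NaCl/DTT/glycerol buffer, room temperature, 30 min), washed, crosslinked with 0.1% formaldehyde, proximity-ligated using BsaI/T4 ligase for 1 h at 37 °C, PCR-amplified and read on an Illumina NextSeq500. Each hexamer's frequency of reads for a factor, divided by the matching frequency for the tag-only sample, gives the binding signal.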

[2] = molecular target: ETV5 (Homo sapiens, UniProt P41161 1-510); conditions: protein: recombinant; tags: N-terminal GST; dsDNA, one strand shown
Summary of the method: as §1

[3] = molecular target: HSF1 (Homo sapiens, UniProt Q00613 1-529); conditions: protein: recombinant; tags: N-terminal GST; chain copies: 3; dsDNA, one strand shown
Summary of the method: as §1

[4] = molecular target: T2, SPIC (Homo sapiens, UniProt Q8N5J4 1-248); conditions: protein: recombinant; tags: N-terminal GST; dsDNA, one strand shown
T2 sequence: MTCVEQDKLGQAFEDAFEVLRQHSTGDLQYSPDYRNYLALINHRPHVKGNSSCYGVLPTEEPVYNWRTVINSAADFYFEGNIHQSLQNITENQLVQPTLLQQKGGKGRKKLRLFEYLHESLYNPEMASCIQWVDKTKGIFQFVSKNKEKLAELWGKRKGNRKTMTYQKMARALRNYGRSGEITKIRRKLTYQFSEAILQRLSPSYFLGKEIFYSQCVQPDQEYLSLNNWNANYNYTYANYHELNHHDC
Summary of the method: as §1

[5] = molecular target: T3, ELK4 (Homo sapiens, UniProt P28324-2 1-405); conditions: protein: recombinant; tags: N-terminal GST; dsDNA, one strand shown
T3 sequence: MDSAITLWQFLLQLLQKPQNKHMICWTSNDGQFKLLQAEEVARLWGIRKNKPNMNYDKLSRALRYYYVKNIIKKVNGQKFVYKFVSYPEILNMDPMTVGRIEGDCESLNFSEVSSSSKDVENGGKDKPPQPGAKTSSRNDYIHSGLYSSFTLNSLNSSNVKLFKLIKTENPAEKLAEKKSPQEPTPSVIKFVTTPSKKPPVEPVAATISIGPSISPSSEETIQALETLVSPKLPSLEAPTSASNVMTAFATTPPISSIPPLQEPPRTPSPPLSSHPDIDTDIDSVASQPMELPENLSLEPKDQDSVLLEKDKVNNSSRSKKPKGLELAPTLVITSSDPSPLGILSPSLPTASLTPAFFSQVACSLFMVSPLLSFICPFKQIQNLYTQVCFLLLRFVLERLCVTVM
Summary of the method: as §1

[6] = molecular target: T4, ETV2 (Homo sapiens, UniProt O00321 1-342); conditions: protein: recombinant; tags: N-terminal GST; dsDNA, one strand shown
T4 sequence: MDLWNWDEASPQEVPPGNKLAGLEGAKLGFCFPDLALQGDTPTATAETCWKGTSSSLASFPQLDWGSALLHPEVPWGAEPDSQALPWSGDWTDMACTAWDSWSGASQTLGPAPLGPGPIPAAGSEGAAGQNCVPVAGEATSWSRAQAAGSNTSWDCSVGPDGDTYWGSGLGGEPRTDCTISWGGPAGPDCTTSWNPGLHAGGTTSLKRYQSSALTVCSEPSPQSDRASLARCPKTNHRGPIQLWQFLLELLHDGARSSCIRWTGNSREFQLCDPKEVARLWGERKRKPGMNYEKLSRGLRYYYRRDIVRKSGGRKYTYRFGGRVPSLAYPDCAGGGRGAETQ
Summary of the method: as §1

[7] = molecular target: CRX (Homo sapiens, UniProt O43186 1-299); conditions: protein: recombinant; tags: N-terminal GST; dsDNA, one strand shown
Summary of the method: as §1

[8] = molecular target: ETV1 (Homo sapiens, UniProt P50549 1-477); conditions: protein: recombinant; tags: N-terminal GST; dsDNA, one strand shown
Summary of the method: as §1

[9] = molecular target: T5, ERF (Homo sapiens, UniProt P50548 1-548); conditions: protein: recombinant; tags: N-terminal GST; dsDNA, one strand shown
T5 sequence: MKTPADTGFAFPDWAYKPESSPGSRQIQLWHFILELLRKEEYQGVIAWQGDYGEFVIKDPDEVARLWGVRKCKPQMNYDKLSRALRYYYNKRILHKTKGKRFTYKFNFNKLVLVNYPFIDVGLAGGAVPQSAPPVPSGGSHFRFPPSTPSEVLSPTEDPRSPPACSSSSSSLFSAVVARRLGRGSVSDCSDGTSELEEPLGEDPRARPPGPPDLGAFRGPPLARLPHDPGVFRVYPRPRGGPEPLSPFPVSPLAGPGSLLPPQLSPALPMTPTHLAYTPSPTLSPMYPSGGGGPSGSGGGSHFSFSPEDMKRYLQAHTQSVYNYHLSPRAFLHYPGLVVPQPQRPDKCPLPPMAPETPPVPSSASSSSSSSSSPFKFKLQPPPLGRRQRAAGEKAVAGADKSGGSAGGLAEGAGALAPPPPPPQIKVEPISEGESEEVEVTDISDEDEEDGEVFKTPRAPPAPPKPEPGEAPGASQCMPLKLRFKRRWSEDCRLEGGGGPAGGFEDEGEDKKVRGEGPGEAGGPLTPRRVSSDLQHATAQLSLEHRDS
Summary of the method: as §1

[10] = molecular target: T6, ETV3L (Homo sapiens, UniProt Q6ZN32 1-361); conditions: protein: recombinant; tags: N-terminal GST; dsDNA, one strand shown
T6 sequence: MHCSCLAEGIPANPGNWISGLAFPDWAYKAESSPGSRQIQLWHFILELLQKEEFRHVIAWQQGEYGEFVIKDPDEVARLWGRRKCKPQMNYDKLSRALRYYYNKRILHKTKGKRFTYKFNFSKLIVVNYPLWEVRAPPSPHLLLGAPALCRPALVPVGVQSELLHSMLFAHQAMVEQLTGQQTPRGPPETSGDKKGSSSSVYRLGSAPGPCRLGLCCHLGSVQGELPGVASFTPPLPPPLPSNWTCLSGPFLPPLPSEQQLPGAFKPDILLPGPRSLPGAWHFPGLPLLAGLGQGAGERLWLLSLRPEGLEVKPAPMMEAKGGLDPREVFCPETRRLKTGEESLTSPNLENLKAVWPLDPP
Summary of the method: as §1

[11] = molecular target: T7, ETS2 (Homo sapiens, UniProt P15036 1-469); conditions: protein: recombinant; tags: N-terminal GST; dsDNA, one strand shown
T7 sequence: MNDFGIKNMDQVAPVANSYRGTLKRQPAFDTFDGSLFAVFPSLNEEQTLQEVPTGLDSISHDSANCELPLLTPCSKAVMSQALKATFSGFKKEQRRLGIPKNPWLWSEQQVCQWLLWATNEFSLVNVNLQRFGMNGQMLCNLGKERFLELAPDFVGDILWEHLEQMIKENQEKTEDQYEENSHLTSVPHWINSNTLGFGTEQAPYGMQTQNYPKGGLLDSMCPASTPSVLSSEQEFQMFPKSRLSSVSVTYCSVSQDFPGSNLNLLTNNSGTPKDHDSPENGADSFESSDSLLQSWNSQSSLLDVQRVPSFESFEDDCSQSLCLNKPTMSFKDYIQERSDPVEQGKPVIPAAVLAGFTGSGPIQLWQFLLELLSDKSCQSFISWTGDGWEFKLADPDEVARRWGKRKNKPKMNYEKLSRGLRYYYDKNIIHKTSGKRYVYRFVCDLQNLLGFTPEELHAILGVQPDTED
Summary of the method: as §1

[12] = molecular target: T8, SPDEF (Homo sapiens, UniProt O95238 1-335); conditions: protein: recombinant; tags: N-terminal GST; dsDNA, one strand shown
T8 sequence: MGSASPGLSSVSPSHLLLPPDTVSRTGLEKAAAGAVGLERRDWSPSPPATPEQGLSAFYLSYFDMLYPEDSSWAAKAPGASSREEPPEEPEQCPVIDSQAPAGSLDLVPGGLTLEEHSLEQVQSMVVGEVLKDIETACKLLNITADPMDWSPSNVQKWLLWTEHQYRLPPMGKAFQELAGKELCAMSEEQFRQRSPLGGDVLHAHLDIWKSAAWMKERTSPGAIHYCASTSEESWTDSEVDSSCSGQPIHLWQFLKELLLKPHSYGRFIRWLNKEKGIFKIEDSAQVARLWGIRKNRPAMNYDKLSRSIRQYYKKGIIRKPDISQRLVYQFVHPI
Summary of the method: as §1

[13] = molecular target: T9, ETV7 (Homo sapiens, UniProt Q9Y603 1-341); conditions: protein: recombinant; tags: N-terminal GST; dsDNA, one strand shown
T9 sequence: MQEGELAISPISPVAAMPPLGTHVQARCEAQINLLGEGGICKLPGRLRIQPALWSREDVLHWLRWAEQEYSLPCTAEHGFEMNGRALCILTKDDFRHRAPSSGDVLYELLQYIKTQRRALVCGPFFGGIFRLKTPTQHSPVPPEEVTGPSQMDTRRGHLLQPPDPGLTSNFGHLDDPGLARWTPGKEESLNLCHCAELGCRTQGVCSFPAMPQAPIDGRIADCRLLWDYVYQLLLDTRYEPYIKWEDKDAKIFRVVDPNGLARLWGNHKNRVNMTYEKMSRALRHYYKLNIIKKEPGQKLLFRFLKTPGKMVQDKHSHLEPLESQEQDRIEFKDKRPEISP
Summary of the method: as §1

[14] = molecular target: T10, ELF5 (Homo sapiens, UniProt Q9UKW6-2 1-255); conditions: protein: recombinant; tags: N-terminal GST; dsDNA, one strand shown
T10 sequence: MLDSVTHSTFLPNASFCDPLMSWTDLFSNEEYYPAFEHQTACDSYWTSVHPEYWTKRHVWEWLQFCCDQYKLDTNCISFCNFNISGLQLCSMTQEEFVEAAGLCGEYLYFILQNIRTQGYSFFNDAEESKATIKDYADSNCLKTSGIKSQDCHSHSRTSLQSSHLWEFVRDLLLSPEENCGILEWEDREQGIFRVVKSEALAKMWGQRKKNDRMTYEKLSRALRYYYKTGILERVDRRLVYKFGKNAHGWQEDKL
Summary of the method: as §1

[15] = molecular target: T11, ETV3 (Homo sapiens, UniProt P41162-2 1-143); conditions: protein: recombinant; tags: N-terminal GST; dsDNA, one strand shown
T11 sequence: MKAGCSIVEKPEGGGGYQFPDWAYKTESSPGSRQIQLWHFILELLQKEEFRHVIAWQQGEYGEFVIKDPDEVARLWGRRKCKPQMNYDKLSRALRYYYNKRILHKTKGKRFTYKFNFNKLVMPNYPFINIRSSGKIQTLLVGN
Summary of the method: as §1

[16] = molecular target: ETV6 (Homo sapiens, UniProt P41212 1-452); conditions: protein: recombinant; tags: N-terminal GST; dsDNA, one strand shown
Summary of the method: as §1

HSF1, sequence (Q00613 whole entry): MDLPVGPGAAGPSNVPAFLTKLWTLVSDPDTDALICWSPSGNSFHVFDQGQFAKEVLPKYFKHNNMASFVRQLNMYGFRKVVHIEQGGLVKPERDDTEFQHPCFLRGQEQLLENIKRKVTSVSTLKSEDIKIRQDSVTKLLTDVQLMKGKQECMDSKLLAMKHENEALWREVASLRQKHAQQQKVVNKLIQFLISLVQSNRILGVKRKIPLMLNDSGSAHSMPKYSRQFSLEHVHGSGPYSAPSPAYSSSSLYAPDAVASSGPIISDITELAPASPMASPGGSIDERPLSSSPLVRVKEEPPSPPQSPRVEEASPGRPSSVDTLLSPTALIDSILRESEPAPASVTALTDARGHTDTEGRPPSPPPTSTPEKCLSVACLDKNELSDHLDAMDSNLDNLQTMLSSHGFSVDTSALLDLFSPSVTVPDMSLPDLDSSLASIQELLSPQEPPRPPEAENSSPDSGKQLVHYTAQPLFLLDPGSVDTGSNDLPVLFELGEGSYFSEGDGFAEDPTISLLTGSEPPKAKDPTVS
CRX, sequence (O43186 whole entry): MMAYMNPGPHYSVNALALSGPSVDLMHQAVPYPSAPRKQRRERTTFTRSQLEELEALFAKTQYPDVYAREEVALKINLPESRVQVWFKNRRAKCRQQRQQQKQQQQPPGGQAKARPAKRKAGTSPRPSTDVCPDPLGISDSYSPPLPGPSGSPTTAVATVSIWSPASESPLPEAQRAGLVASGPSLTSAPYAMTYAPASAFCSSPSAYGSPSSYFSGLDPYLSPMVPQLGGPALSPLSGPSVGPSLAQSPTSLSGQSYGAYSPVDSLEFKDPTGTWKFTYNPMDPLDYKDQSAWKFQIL
ETV5, sequence (P41161 whole entry): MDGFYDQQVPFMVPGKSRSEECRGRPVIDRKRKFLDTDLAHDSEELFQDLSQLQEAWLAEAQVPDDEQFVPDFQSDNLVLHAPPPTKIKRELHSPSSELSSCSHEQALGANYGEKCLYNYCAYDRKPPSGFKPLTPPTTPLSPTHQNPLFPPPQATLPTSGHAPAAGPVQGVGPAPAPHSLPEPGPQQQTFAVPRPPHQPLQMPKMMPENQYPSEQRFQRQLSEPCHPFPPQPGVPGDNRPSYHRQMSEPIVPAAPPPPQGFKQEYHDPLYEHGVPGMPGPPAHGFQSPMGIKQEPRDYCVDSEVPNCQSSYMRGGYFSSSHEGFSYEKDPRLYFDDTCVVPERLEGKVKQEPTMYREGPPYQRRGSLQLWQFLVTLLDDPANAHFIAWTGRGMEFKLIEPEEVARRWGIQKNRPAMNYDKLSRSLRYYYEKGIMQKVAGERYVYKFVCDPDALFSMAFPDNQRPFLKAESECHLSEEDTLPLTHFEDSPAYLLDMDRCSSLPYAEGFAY
ETV1, sequence (P50549 whole entry): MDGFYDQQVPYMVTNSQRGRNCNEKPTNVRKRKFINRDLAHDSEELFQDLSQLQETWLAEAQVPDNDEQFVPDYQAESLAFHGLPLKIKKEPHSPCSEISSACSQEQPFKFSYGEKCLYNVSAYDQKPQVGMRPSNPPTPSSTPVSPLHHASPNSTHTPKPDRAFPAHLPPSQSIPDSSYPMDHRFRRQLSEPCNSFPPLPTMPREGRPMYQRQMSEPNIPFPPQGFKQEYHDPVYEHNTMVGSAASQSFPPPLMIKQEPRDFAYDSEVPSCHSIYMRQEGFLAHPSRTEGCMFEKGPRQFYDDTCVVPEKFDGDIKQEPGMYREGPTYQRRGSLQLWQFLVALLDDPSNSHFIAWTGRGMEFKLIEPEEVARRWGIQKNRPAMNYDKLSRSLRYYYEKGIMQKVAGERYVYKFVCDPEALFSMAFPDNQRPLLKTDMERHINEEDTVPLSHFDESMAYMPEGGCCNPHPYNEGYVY
ETV6, sequence (P41212 whole entry): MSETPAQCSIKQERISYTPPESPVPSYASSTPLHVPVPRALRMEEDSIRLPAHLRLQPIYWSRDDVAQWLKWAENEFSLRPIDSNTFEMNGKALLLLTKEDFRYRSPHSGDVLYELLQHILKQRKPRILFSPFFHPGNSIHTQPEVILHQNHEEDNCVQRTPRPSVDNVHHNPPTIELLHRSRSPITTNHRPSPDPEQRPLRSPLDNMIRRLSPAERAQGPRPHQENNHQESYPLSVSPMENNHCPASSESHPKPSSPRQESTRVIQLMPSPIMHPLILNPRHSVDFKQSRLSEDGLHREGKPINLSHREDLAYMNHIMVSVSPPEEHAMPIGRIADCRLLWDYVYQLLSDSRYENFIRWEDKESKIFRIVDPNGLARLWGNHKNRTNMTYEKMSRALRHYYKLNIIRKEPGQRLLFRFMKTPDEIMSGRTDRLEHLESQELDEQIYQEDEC

TAACGG
binding signal [1]: 1.1 fold enrichment (6-mer frequency, TF over GST control) | binding signal [2]: 1.09 fold enrichment (6-mer frequency, TF over GST control) | binding signal [3]: 1.03 fold enrichment (6-mer frequency, TF over GST control) | binding signal [4]: 1.07 fold enrichment (6-mer frequency, TF over GST control) | binding signal [5]: 1.02 fold enrichment (6-mer frequency, TF over GST control) | binding signal [6]: 1.11 fold enrichment (6-mer frequency, TF over GST control) | binding signal [7]: 1.21 fold enrichment (6-mer frequency, TF over GST control) | binding signal [8]: 1.04 fold enrichment (6-mer frequency, TF over GST control) | binding signal [9]: 1.04 fold enrichment (6-mer frequency, TF over GST control) | binding signal [10]: 1.04 fold enrichment (6-mer frequency, TF over GST control) | binding signal [11]: 1.1 fold enrichment (6-mer frequency, TF over GST control) | binding signal [12]: 1.1 fold enrichment (6-mer frequency, TF over GST control) | binding signal [13]: 1.06 fold enrichment (6-mer frequency, TF over GST control) | binding signal [14]: 1.07 fold enrichment (6-mer frequency, TF over GST control) | binding signal [15]: 1.1 fold enrichment (6-mer frequency, TF over GST control) | binding signal [16]: 1.14 fold enrichment (6-mer frequency, TF over GST control)
